From PubChem BioAssay (Tox21)
Inconclusive results are not listed. Entries that show only a call come without a potency. A number with no mark means an inactive call. Activity calls are given as the source filed them. The call rests on the fitted dose curve; in most records, active means well fitted cell-killing curve with a large enough effect in the repeat runs; inconclusive means weak or mixed curves, or effect the other way; inactive means flat fitted curve, though single readings scatter.
Potency means the concentration at half of the fitted maximal effect.

Assay: qHTS assay to identify small molecule agonists of the androgen receptor (AR) signaling pathway in the presence of an antagonist - cell viability counter screen (AID 1259379); further: nearly all actives have a fitted effect of over 25% in size;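 on activity change, negative = cytotoxicity: MDA-kb2 human breast cancer cells carrying an MMTV luciferase reporter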
Conditions: MDA-kb2 viability, CellTiter-Fluor, 16 h; series mostly up to 92.4 µM
Procedure, shortened: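 Nilutamide-containing (3.0uM final) MDA-kb2 cultures, 3,000 cells/well, were treated with compounds across 15 concentrations. After 16 hr at 37C with no CO2, cell viability was determined by CellTiter-Fluor fluorescence in the luciferase assay wells.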
In the case of `CC(C=O)c1ccccc1` (stereo not given), the Potency is reported as “inactive”. For `CCCC(C)C=O` (stereo not given), the Potency was “inactive”. In the case of `C=CC(=O)O[C@H]1C[C@@H]2CC[C@@]1(C)C2(C)C`, the Potency is reported as “inactive”. In the case of `O=C1OC(=O)c2cc(-c3ccc4c(c3)C(=O)OC4=O)ccc21`, the Potency is reported as “inactive”. For `CCCCCCCCCCCCCCCCCCNC(=O)OC1CCN(C(=O)OC[C@H](COC(=O)N(Cc2cccc[n+]2CC)C(=O)c2ccccc2OC)OC)CC1`, the Potency was 26.6 µM (active). Compound `C=C[Si](C)(C)Cl` has an activity change, negative = cytotoxicity of -1.9% [at 8.39 µM]. For `CCC(C)(C)c1ccc(CC(C)CN2C[C@@H](C)O[C@@H](C)C2)cc1` (stereo not given in full), the Potency was “inactive”. With `CN1CCN(c2ccccc2/C=C2\SCCN(c3ccc(Cl)c(Cl)c3)C2=O)CC1` the Potency was 48.6 µM (active). For `Cc1ccc2nc(-c3ccc(N)cc3)sc2c1S(=O)(=O)O`, the Potency was “inactive”. In the case of `O=[N+]([O-])c1ccc(CO)cc1`, the Potency is reported as “inactive”. For `NC(=O)c1ccccc1Cl`, the Potency was “inactive”. With `CC(CC(C)(C)C)CC(C)(C)CC(C)(C)C` (stereo not given) the Potency was “inactive”. Compound `O=C(O)C[C@H](O)C[C@H](O)/C=C/c1c(C2CC2)nc2ccccc2c1-c1ccc(F)cc1` has an activity change, negative = cytotoxicity of 0.182% [at 19 µM]. With `C=Cc1ccncc1` the Potency was “inactive”. With `CCN(CC)c1ccc(N=Nc2ccccc2)cc1` the Potency was 27.3 µM (active).
